Results as given in PMC7862700, “An all-to-all approach to the identification of sequence-specific readers for epigenetic DNA modifications on cytosine”.

Assays:
Assay in all cases: DAPPL (digital affinity profiling via proximity ligation, sequencing); 10 mM Tris-HCl pH 7.5, 50 mM NaCl, 1 mM DTT, 4% glycerol, room temperature, 30 min; GST-TFs on glutathione beads, 16-mer random dsDNA library, 0.1% formaldehyde crosslink after washing; high values mean tight binding
Details in all cases: protein: recombinant; tags: N-terminal GST; dsDNA, one strand shown
ETV5 = ETV5 (Homo sapiens, UniProt P41161 1-510)
Chain of ETV5 (P41161 whole entry, the tested form may be a part): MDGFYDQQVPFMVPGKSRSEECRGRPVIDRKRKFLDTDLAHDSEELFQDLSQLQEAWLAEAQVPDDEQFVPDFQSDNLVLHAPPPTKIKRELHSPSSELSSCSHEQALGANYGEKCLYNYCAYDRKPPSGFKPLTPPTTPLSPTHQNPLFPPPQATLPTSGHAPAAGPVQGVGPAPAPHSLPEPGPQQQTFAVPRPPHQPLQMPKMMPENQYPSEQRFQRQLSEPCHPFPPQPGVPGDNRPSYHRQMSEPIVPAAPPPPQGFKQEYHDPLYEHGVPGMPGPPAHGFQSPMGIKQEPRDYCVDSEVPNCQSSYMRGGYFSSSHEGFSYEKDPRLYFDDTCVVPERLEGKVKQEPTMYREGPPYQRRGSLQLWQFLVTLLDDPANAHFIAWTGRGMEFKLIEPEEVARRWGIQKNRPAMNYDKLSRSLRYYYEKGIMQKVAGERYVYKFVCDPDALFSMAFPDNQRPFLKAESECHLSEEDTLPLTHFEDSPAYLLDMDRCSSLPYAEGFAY
Summary of the method: (§1)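 Yeast served to express human transcription factors as GST fusions, which were then captured on glutathione beads and labelled with DNA barcodes. Pooled with a tag-only sample, they were incubated with 200 nmole of a 16-mer random double-stranded DNA library for 30 min at room temperature in Tris/NaCl/DTT/glycerol buffer, washed, crosslinked with 0.1% formaldehyde, ligated by proximity, amplified by PCR and sequenced. Dividing each hexamer's read frequency for a factor by its frequency for the tag-only sample gives the binding signal.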

SPIC = biological target: T1, SPIC (Homo sapiens, UniProt Q8N5J4 1-248)
T1 sequence: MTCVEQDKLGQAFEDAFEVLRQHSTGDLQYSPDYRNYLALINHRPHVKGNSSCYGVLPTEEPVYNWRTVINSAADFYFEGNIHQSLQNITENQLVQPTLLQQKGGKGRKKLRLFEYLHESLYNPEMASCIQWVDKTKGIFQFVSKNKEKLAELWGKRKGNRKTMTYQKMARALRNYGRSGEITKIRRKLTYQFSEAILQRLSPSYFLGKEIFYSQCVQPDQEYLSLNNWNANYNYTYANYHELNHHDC
Summary of the method: as §1

ELF4 = ELF4 (Homo sapiens, UniProt Q99607 1-663)
Chain of ELF4 (Q99607 whole entry): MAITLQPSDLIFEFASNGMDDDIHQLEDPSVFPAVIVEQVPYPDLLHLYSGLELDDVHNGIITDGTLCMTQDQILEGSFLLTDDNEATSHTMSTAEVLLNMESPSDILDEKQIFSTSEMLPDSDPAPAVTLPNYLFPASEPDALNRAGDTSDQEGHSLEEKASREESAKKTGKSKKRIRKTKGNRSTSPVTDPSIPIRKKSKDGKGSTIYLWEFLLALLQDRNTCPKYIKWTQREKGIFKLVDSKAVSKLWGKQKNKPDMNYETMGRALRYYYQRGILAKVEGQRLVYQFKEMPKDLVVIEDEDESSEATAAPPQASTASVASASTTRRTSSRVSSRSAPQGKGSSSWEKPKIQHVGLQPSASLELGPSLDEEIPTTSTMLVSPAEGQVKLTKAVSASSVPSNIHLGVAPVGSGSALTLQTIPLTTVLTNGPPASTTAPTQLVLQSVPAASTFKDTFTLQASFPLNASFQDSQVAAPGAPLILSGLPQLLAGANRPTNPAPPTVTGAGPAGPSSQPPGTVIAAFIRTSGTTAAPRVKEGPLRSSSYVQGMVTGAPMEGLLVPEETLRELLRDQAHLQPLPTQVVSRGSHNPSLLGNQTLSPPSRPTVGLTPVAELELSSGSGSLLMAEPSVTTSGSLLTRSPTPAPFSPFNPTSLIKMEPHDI
Summary of the method: as §1

ELK4 = biological target: T2, ELK4 (Homo sapiens, UniProt P28324-2 1-405)
T2 sequence: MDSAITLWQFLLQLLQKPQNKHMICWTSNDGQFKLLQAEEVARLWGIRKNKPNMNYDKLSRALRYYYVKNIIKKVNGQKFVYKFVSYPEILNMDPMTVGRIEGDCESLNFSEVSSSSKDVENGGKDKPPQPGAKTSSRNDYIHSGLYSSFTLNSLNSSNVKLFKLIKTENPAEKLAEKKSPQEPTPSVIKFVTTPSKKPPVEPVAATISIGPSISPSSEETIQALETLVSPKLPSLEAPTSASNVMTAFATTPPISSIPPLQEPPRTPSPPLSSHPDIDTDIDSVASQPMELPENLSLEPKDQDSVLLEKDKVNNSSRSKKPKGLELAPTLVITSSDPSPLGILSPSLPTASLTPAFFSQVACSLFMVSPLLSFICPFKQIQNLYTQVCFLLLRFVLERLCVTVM
Summary of the method: as §1

ETV2 = biological target: T3, ETV2 (Homo sapiens, UniProt O00321 1-342)
T3 sequence: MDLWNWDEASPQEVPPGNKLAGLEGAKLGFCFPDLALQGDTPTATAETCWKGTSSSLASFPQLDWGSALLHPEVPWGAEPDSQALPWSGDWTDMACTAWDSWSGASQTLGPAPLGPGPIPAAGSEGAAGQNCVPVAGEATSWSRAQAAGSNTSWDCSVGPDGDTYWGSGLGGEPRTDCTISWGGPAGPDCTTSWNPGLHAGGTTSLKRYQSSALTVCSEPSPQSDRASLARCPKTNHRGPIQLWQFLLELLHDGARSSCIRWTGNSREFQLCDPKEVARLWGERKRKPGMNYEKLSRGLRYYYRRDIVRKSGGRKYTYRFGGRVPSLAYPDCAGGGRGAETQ
Summary of the method: as §1

ELF3 = biological target: T4, ELF3 (Homo sapiens, UniProt P78545 1-371)
T4 sequence: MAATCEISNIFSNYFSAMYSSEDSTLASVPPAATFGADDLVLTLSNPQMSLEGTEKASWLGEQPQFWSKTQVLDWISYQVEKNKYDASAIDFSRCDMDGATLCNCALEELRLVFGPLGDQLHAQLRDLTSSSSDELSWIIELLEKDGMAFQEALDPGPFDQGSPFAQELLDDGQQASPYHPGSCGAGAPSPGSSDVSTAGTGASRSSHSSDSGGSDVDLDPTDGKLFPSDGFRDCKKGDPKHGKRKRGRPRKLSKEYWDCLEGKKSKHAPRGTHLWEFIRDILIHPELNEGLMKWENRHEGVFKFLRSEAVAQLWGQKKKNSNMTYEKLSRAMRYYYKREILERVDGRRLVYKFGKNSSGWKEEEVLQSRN
Summary of the method: as §1

ETV1 = ETV1 (Homo sapiens, UniProt P50549 1-477)
Chain of ETV1 (P50549 whole entry): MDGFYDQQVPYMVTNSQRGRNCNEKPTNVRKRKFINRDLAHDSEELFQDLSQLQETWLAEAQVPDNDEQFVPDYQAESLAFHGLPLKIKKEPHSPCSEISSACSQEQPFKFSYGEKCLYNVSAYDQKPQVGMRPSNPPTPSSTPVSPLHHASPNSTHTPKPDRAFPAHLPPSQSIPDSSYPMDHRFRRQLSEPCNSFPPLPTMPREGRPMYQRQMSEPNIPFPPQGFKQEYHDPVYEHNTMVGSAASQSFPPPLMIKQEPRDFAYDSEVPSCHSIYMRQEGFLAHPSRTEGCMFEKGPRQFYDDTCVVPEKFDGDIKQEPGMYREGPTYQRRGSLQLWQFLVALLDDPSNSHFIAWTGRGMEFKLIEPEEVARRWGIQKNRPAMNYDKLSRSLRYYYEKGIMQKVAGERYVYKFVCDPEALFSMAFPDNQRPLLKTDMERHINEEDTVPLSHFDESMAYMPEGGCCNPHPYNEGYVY
Summary of the method: as §1

ETV3L = biological target: T5, ETV3L (Homo sapiens, UniProt Q6ZN32 1-361)
T5 sequence: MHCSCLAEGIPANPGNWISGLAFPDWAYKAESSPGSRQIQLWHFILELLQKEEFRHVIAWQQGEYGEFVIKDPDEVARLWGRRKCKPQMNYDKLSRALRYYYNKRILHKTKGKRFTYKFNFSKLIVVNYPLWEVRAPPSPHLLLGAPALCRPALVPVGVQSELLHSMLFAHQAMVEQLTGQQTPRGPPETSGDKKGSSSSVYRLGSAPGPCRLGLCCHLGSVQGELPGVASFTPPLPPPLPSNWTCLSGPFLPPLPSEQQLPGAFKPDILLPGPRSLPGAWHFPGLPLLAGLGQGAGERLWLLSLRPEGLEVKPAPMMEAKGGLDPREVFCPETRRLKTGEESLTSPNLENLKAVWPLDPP
Summary of the method: as §1

SPDEF = biological target: T6, SPDEF (Homo sapiens, UniProt O95238 1-335)
T6 sequence: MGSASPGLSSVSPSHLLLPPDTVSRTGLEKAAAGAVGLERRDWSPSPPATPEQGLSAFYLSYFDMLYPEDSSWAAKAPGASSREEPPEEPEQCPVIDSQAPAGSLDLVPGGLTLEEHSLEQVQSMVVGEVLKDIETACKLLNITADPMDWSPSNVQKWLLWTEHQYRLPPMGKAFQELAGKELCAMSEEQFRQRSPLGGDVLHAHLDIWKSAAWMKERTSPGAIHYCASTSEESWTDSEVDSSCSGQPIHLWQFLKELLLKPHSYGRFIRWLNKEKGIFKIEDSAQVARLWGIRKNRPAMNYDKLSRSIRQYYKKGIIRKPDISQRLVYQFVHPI
Summary of the method: as §1

ETV7 = biological target: T7, ETV7 (Homo sapiens, UniProt Q9Y603 1-341)
T7 sequence: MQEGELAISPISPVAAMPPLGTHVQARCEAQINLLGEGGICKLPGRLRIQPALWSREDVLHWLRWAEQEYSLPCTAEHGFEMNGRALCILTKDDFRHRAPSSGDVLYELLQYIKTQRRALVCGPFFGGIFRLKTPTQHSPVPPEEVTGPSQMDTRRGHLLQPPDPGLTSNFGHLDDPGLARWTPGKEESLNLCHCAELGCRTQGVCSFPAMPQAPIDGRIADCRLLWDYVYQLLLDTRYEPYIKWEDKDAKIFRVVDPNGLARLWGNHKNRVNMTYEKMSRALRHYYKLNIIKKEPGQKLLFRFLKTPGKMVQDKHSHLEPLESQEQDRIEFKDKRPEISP
Summary of the method: as §1

ETV3 = biological target: T8, ETV3 (Homo sapiens, UniProt P41162-2 1-143)
T8 sequence: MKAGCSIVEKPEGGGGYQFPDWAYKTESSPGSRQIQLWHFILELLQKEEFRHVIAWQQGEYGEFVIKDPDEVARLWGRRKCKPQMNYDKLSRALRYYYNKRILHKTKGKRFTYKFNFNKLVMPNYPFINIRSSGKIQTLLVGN
Summary of the method: as §1

FEV = biological target: T9, FEV (Homo sapiens, UniProt Q99581 1-238)
T9 sequence: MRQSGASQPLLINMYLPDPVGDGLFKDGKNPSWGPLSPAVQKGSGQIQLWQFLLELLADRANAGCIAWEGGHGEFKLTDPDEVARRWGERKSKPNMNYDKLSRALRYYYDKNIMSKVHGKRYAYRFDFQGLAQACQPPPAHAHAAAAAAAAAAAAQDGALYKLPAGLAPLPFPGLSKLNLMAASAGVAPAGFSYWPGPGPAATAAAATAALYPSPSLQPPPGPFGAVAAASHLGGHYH
Summary of the method: as §1

ERF = biological target: T10, ERF (Homo sapiens, UniProt P50548 1-548)
T10 sequence: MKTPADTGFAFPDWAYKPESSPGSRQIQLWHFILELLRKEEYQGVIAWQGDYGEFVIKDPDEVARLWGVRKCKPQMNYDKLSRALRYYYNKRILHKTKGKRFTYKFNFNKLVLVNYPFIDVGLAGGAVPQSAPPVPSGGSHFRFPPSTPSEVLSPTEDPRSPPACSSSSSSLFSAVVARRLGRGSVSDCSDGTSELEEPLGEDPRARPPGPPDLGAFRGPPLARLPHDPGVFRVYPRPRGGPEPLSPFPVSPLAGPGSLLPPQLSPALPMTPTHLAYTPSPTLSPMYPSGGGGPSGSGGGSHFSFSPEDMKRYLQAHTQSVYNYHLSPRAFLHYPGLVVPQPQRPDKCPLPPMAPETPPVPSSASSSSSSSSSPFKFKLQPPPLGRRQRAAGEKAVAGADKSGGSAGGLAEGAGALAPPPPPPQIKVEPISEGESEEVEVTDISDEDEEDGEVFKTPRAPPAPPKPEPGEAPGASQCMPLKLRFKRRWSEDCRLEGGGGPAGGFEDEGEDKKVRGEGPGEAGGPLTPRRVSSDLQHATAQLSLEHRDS
Summary of the method: as §1

ETS2 = biological target: T11, ETS2 (Homo sapiens, UniProt P15036 1-469)
T11 sequence: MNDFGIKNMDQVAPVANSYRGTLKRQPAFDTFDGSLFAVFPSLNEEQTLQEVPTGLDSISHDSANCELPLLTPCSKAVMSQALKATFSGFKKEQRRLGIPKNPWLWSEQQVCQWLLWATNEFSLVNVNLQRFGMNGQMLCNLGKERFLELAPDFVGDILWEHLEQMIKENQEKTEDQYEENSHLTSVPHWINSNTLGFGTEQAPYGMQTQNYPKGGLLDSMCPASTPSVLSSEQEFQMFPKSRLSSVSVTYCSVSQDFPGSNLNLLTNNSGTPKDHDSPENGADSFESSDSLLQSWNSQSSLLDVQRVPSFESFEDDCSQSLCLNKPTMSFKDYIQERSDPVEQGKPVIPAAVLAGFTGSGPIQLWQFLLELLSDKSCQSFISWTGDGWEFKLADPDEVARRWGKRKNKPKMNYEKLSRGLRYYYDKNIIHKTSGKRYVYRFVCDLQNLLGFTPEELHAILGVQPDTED
Summary of the method: as §1

ELF5 = biological target: T12, ELF5 (Homo sapiens, UniProt Q9UKW6-2 1-255)
T12 sequence: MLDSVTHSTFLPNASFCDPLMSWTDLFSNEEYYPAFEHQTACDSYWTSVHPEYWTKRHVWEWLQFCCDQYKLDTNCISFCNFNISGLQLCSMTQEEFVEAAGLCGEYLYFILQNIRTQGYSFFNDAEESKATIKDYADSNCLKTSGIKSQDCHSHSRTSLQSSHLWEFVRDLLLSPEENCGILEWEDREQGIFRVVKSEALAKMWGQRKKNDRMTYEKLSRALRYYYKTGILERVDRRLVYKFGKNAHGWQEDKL
Summary of the method: as §1

ETV6 = ETV6 (Homo sapiens, UniProt P41212 1-452)
Chain of ETV6 (P41212 whole entry): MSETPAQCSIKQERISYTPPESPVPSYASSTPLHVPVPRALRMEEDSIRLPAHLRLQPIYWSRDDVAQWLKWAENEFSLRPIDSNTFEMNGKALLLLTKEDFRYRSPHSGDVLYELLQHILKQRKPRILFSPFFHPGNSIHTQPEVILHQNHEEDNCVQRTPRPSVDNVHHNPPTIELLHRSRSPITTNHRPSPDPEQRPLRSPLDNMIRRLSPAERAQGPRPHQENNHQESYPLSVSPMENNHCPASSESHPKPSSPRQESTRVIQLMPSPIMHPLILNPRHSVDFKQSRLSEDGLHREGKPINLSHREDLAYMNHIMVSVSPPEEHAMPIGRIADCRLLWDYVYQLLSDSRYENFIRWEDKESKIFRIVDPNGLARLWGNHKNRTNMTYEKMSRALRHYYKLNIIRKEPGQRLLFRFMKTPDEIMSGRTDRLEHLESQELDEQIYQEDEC
Summary of the method: as §1

Row | Sequence | binding signal (ETV5) | binding signal (SPIC) | binding signal (ELF4) | binding signal (ELK4) | binding signal (ETV2) | binding signal (ELF3) | binding signal (ETV1) | binding signal (ETV3L) | binding signal (SPDEF) | binding signal (ETV7) | binding signal (ETV3) | binding signal (FEV) | binding signal (ERF) | binding signal (ETS2) | binding signal (ELF5) | binding signal (ETV6)
1 | ATAGGT | 1.08 fold enrichment (6-mer frequency, TF over GST control) | 1.01 fold enrichment (6-mer frequency, TF over GST control) | 1.01 fold enrichment (6-mer frequency, TF over GST control) | 1.02 fold enrichment (6-mer frequency, TF over GST control) | 1.11 fold enrichment (6-mer frequency, TF over GST control) | 1.11 fold enrichment (6-mer frequency, TF over GST control) | 1.03 fold enrichment (6-mer frequency, TF over GST control) | 1.05 fold enrichment (6-mer frequency, TF over GST control) | 1.05 fold enrichment (6-mer frequency, TF over GST control) | 1.17 fold enrichment (6-mer frequency, TF over GST control) | 1.06 fold enrichment (6-mer frequency, TF over GST control) |  |  |  |  | 
2 | GCGCTC | 1.13 fold enrichment (6-mer frequency, TF over GST control) | 1.04 fold enrichment (6-mer frequency, TF over GST control) | 1.24 fold enrichment (6-mer frequency, TF over GST control) | 1.19 fold enrichment (6-mer frequency, TF over GST control) | 1.22 fold enrichment (6-mer frequency, TF over GST control) | 1.19 fold enrichment (6-mer frequency, TF over GST control) |  | 1.19 fold enrichment (6-mer frequency, TF over GST control) | 1.07 fold enrichment (6-mer frequency, TF over GST control) | 1.04 fold enrichment (6-mer frequency, TF over GST control) | 1.08 fold enrichment (6-mer frequency, TF over GST control) | 1.06 fold enrichment (6-mer frequency, TF over GST control) | 1.2 fold enrichment (6-mer frequency, TF over GST control) | 1.2 fold enrichment (6-mer frequency, TF over GST control) | 1.05 fold enrichment (6-mer frequency, TF over GST control) | 1.02 fold enrichment (6-mer frequency, TF over GST control)
3 | GATACG | 1.1 fold enrichment (6-mer frequency, TF over GST control) | 1.2 fold enrichment (6-mer frequency, TF over GST control) | 1.07 fold enrichment (6-mer frequency, TF over GST control) | 1.13 fold enrichment (6-mer frequency, TF over GST control) | 1.06 fold enrichment (6-mer frequency, TF over GST control) | 1.09 fold enrichment (6-mer frequency, TF over GST control) | 1.1 fold enrichment (6-mer frequency, TF over GST control) | 1.1 fold enrichment (6-mer frequency, TF over GST control) | 1.35 fold enrichment (6-mer frequency, TF over GST control) |  | 1.12 fold enrichment (6-mer frequency, TF over GST control) | 1.08 fold enrichment (6-mer frequency, TF over GST control) | 1.12 fold enrichment (6-mer frequency, TF over GST control) | 1.11 fold enrichment (6-mer frequency, TF over GST control) | 1.1 fold enrichment (6-mer frequency, TF over GST control) | 1.09 fold enrichment (6-mer frequency, TF over GST control)
